High-throughput results: PubChem, several laboratories
CSC inhib – cancer stem cell viability inhibitors, primary screen, luminescence. 300,000 tested, 1.1% active. AID 2717, 2010. cancer stem cell-like cells viability. inhibition, % at 7.5 µM; in the data active = inhibition above about 75%; tested in HMLE shEcad cells
MPTP block – mitochondrial permeability transition pore inhibitors, primary screen, biochemical, isolated mouse mitochondria, absorbance. 360,000 tested, 1.4% active. inhibition, % at 10 µM. Ca2+ swelling absorbance, 30 min;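 active = inhibition of 50% or more, scaled per plate between neutral and stimulator controls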;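 note: 0% = DMSO wells given calcium and 100% = 1 mM EGTA wells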
GRIN3A LBD mod – binders of NR3A ligand-binding domain, primary screen, biophysical, differential scanning fluorimetry, uHTS | Tm shift relative to glycine control, % at 25 µM | 340,000 tested, 2.5% active | NR3A LBD differential scanning fluorimetry, Tm shift; 0% = protein alone, 100% = glycine-bound protein;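 active = melting temperature shift of at least 10% of the positive control shift, at one fixed dose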
Beta cell apopt – inhibitors of cytokine-induced beta cell apoptosis, primary screen, luminescence; INS-1E cytokine-induced death, ATP luminescence, 48 h; percent of positive-control rescue, neutral wells zero; 300,000 tested, 0.8% active; AID 435005, 2010; protection from apoptosis, % (concentration not given with the values);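 active = Every replicate reaches about 75%, or at least half do and their mean reaches it too, limit read from the data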;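 note: 0% = cytokine-treated negative control wells and 100% = positive control rescue; higher means more ATP so stronger rescue from cytokine killing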
Mdm2-MdmX inh – inhibitors of human Mdm2-MdmX association, primary screen, cell-based, luminescence, split luciferase, SaOS-2, uHTS; 330,000 tested, 3% active; Protein Mdm4 (Homo sapiens) + E3 ubiquitin-protein ligase Mdm2 (Homo sapiens), …; inhibition, % at 8 µM; SaOS-2 split-luciferase Mdm2/MdmX complementation; AID 485346, 2010;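 active = inhibition of at least 50% at 8 µM in the primary screen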
Target sequence (O15151 whole entry, looked up): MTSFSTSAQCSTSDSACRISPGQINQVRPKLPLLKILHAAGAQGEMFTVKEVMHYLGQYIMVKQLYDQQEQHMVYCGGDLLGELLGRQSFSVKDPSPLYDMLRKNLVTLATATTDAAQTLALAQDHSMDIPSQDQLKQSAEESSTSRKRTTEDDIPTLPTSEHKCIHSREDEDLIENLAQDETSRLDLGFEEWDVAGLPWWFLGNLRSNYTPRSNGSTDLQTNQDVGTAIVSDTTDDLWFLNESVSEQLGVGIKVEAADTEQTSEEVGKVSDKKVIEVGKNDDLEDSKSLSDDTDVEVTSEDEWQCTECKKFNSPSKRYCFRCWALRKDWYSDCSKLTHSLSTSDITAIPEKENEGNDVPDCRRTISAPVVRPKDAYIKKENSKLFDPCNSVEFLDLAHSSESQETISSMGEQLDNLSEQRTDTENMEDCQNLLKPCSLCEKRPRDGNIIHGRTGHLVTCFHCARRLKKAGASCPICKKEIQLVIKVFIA
Target sequence (Q00987 whole entry, looked up): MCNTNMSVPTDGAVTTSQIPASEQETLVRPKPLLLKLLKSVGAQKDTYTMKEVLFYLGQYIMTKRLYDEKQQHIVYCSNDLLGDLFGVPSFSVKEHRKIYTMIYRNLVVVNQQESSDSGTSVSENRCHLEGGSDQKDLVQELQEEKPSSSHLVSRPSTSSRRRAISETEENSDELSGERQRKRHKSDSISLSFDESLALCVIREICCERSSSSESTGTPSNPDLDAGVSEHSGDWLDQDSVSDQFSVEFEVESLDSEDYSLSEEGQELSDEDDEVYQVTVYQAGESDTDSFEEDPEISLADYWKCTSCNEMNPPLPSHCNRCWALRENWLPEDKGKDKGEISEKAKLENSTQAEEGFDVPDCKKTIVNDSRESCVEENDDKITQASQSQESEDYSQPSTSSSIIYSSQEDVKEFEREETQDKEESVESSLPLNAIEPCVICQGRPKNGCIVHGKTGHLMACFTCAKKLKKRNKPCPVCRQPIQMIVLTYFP
Gli-Sufu block – Gli-Sufu pathway antagonists, primary screen, luciferase luminescence, Sufu-KO-LIGHT cells, uHTS | Sufu-KO-LIGHT fibroblasts, Gli luciferase reporter luminescence | 340,000 tested, 0.74% active | inhibition, % at 5 µM;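 active = inhibition above about 55%, limit read from the data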;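 note: 0% = DMSO-treated cells and 100% = wells with medium but no cells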
An asterisk follows results filed as active; / = not tested or not shown. Sampled rows, rich in hits. Any-hit rate of the full collection: about 6.6%.

SMILES | CSC inhib | MPTP block | GRIN3A LBD mod | Beta cell apopt | Mdm2-MdmX inh | Gli-Sufu block
CCCc1cc(C(=O)OCC(=O)NCCc2ccccc2)sc1C | / | 0 | / | / | / | /
COc1cc(OC)nc(-n2ncc(Br)c(Br)c2=O)n1 | 107* | 1 | 1 | 99* | / | 36
CSc1ccccc1C(=O)Nc1ccc(C)cc1C | / | 2 | 0 | -10 | -1 | -12
O=C(COc1ccc(Cl)cc1)Nc1ccc(C(=O)NCc2cccnc2)cc1 | 74 | 28 | -2 | 101* | -21 | 17
O=C(Nc1ccc(-c2cn3ccccc3n2)cc1)c1ccco1 | -12 | -14 | 24* | 0 | -158 | -72
CCCCCC1CC(CC(=O)NC(=S)Nc2ccc([N+](=O)[O-])cc2)C(=O)O1 (stereo unspecified) | 13 | 3 | 15* | -2 | 19 | -1
O=C(N/N=C/c1ccccn1)c1cc(C2CC2)nc2ccccc12 | 0 | 0 | -2 | 9 | -8 | 13
CC(C)C[C@@H](CN1CCCC1CN1C(=S)NC[C@@H]1Cc1ccc(O)cc1)N1C[C@H](Cc2ccccc2)N(CC2CCCCCC2)C1=S (stereo partly specified) | / | 3 | 12* | / | / | 24
COc1cc(C(=O)NC(C)c2ccc(S(N)(=O)=O)cc2)ccc1OCC(=O)N1CCOCC1 (stereo unspecified) | 7 | 1 | 11* | -3 | 3 | 4
O=C(O)c1ccc(Nc2ncc([N+](=O)[O-])cc2[N+](=O)[O-])cc1 | 3 | -2 | 0 | / | -10 | 3
CCOC(=O)c1cnc(SC)nc1Sc1ccccc1Cl | -6 | 3 | 20* | / | 11 | 0
NS(=O)(=O)c1ccc(NC(=O)/C=C/c2ccc3c(c2)OCO3)cc1 | -8 | -2 | 12* | / | -14 | -1
O=[N+]([O-])c1ccc(Sc2cccc3cccnc23)cc1 | -16 | 2 | 3 | 3 | 23 | -31
CCOc1ccc(N/C=C/C(=O)c2ccc(OC)cc2)c([N+](=O)[O-])c1 | -2 | 10 | 20* | -2 | -3 | -81
COc1ccccc1NS(=O)(=O)c1c(C(=O)N2CCCC2)c(C)n(C)c1C | -20 | -2 | -2 | -2 | 13 | -12
O=C(NCCCN1CCCC1=O)Nc1ccc(Br)cc1Cl | 1 | -1 | 2 | 0 | -9 | -2
CCOC(=O)c1ccc(NC(=S)N2CCSC2c2ccc(Br)cc2)cc1 (stereo unspecified) | -11 | -2 | 18* | 1 | 8 | 1
NC1=NC2(CCCCC2)N=C(Nc2ccc(F)cc2F)N1 | -4 | 0 | 0 | -1 | 2 | 2
COc1ccccc1N1CCN(C(=O)c2ccc3noc(-c4ccccc4)c3c2)CC1 | / | -1 | / | / | / | /
COc1ccc(C(=O)Nc2ccc(C(=O)NCCc3ccccc3)cc2)cc1 | -4 | 0 | 22* | 0 | -20 | -13
CCCCN1CCCCC1(C)C(=O)NCc1cccs1 (stereo unspecified) | / | -1 | / | / | / | /
COc1ccc(NC(=O)c2ccc(C)cc2)cc1 | -2 | 0 | 42* | / | -62 | -75
COc1ccc([C@H]2CC(=O)C=C(c3ccc(C)c([N+](=O)[O-])c3)C2)cc1 | 4 | -1 | 2 | -4 | -24 | -20
CCC(C)NC(=O)[C@@H]1CSC2c3ccccc3C(=O)N21 (stereo partly specified) | -7 | -1 | -2 | -14 | 2 | 2
O=C(Nc1ccc2nc(-c3ccc(Br)o3)[nH]c2c1)c1cccs1 | 39 | 0 | 21* | 22 | 16 | -27
SMILES | CSC inhib | MPTP block | GRIN3A LBD mod | Beta cell apopt | Mdm2-MdmX inh | Gli-Sufu block
O=[N+]([O-])c1ccc(-c2ccc(/C=N/O)o2)cc1 | -14 | 2 | 33* | -1 | -6 | -16
CCC(c1nnnn1-c1ccc2c(c1)OCCO2)N1CCN(c2ccccc2OC)CC1 (stereo unspecified) | / | 0 | / | / | / | /
O=C(NCCN1CCC(n2c(=O)[nH]c3ccccc32)CC1)c1c(F)cccc1F | / | 1 | / | / | / | /
O=C(CCNC(=O)c1ccccc1Cl)Nc1cccc(S(=O)(=O)N2CCOCC2)c1 | / | -1 | -1 | 2 | -16 | -16
CC(C)CN1C(=O)c2ccc(C(=O)Nc3ccccn3)cc2C1=O | -1 | 0 | -1 | 6 | 8 | 3
O=C(N/N=C/c1ccc(OC(=O)c2ccccc2)c([N+](=O)[O-])c1)c1ccc(O)cc1 | 10 | 0 | 26* | 3 | 25 | 1
CC(=O)Nc1ccc(Nc2cc(C)nc3c(-c4ccccc4)c(C)nn23)cc1 | -7 | 0 | -1 | 3 | 40 | -11
O=C(O)CCSc1nc2ccc(Br)cc2[nH]1 | -7 | 2 | 13* | -7 | 17 | -7
N#Cc1cccc(C(c2nnnn2C2CCCC2)N2CCCCCC2)c1 (stereo unspecified) | 2 | 0 | 0 | 4 | 19 | -3
Cc1ccc(S(=O)(=O)N2CCOC2CNC(=O)C(=O)NCCN(C)C)cc1 (stereo unspecified) | 26 | 3 | 13* | -7 | 13 | 2
[O-][N+]1=c2ccc(Nc3ccccc3)cc2=NC12CCCCC2 | 80* | 8 | -1 | 107* | / | 10
CCOC(=O)c1c(NC(=O)CNC2CCCCC2)sc(C)c1C | 59 | -1 | 13* | -3 | 7 | 15
O=C(NCCCN1CCCC1=O)c1ccc(S(=O)(=O)Nc2cccc(C(F)(F)F)c2)cc1 | 7 | 0 | -1 | -4 | 7 | 19
O=C1OCC2=C1C(c1ccc(F)cc1)c1cc3c(cc1N2)OCCO3 (stereo unspecified) | / | 2 | -2 | / | / | 57*
CC1=NN(c2ccccc2)C(=O)C1C=Nc1ccc(N(C)C)cc1 (stereo unspecified) | 86* | -1 | 2 | 10 | 10 | -10
Nc1ccc2nc(-c3ccc(N)c(Cl)c3)[nH]c2c1 | 15 | -5 | 16* | 37 | -31 | 6
Cc1cccc(-c2nc3c(c(SCC(=O)N4CCOCC4)n2)Cc2c(CO)cnc(C)c2O3)c1 | 10 | -2 | -3 | 7 | 28 | 13
